From PubChem
TTR transcr act: activators of transthyretin transcription; SH-SY5Y TTR promoter Gaussia luciferase, luminescence; 100% = recombinant luciferase protein wells; activation, % at 16.7 µM; actives 1.3% (n = 92,000); AID 1117267;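 active means activation above the mean of all tested compounds plus 3 SD, cut at about 9.5% in these data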;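 further: cells exposed to compounds for one day before reading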
HuH7 TTR inh: decreases TTR transcription in HuH7 cells in activator counter-screen; shares compounds with TTR transcr act; HuH7 TTR promoter-Gaussia luciferase reporter, luminescence; inhibition, % at 16.7 µM; actives 4% (n = 1,100); AID 1117279;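 active means average inhibition above the solvent-only control wells' mean plus 3 SD, cut at about 15% in these data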;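 further: inhibitors lower well luminescence so higher value means more inhibition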
TTR act confirm: human TTR transcription activation, confirmation; shares compounds with TTR transcr act; SHSY5Y TTR promoter Gaussia luciferase, luminescence; 100% = purified Lucia enzyme wells, no cells; activation, % at 16.7 µM; 1,100 tested, under 10 active;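 active means mean activation above a set limit taken from the earlier primary screen, cut at about 11% in these data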
Of the large screens only hits and unclear results are named; the others gave an inactive call (follow-up assays come after a bar, where shown). Only a selection was taken, and hits are over-represented in it overall.

CC1CCc2[nH]c3ccc(C(=O)NCC4CCCO4)cc3c2C1 (centres undefined)	none
C[C@H]1COc2cc(Br)ccc2S(=O)(=O)N1Cc1cn(CC2CCCCC2)nn1	none
Cc1ccc(OCCOc2c(Cl)cc(Cl)cc2Cl)c([N+](=O)[O-])n1	none
CC1CC(C)CN(S(=O)(=O)c2cccc3nsnc23)C1 (centres undefined)	none
COc1cc(Br)c(C(C)NC(=O)c2cccc(Br)c2)cc1OC (centres undefined)	none
NC(=O)c1nsc(C(=O)N(CC(=O)NC2CCCC2)c2ccc(F)c(Cl)c2)c1N	TTR transcr act 17 | HuH7 TTR inh inactive | TTR act confirm inactive
COc1ccc(CCNC(=O)Nc2ccc3c(c2)[C@@]2(CC(=O)N(CC(C)C)C2c2ccccc2)C(=O)N3C)cc1OC (some centres undefined)	none
COc1cccc(NC(=O)COC(=O)c2c(F)cccc2Cl)c1	none
Cc1nn2c3ccccc3n(CCN3CCCCC3)c2nc1=O	TTR transcr act 10.7 | HuH7 TTR inh inactive | TTR act confirm inactive
C=CCN1C(=O)[C@H](CC(=O)NCc2ccc(C)o2)[C@@]2(C(=O)OCC)CCCC=C12	none
COc1ccc(C2CC3CN(C4CCCCC4)C(=O)C3N2C)cc1 (centres undefined)	none
Cc1ccccc1CN1N=C(/C=C/c2ccccc2)CCC1=O	none
COc1ccc2c3c([nH]c2c1)[C@]1(CCNC=O)Nc2ccccc2C1=NCC3	none
Cc1cc(=O)oc2cc(OCC#N)ccc12	none
COC(=O)[C@]12C[C@H](CC(=O)N3CCCCC3)C(=O)N(CCc3ccc(OC)c(OC)c3)C1=C[C@H](C(C)C)O[C@@H]2C1CC1	none
O=C(Nc1c(F)cc(F)cc1Br)c1cc(S(=O)(=O)N2CCN(c3ccccn3)CC2)ccc1F	TTR transcr act 10.6 | HuH7 TTR inh inactive | TTR act confirm inactive
CC1CCc2nc3ccccc3c(C(=O)OCC(=O)N(C)C3CCS(=O)(=O)C3)c2C1 (centres undefined)	none
O=C(N/N=C/C=C\c1ccco1)c1ccccn1	none
C/C(=N\OC(=O)c1ccc(F)cc1)c1ccc(F)c(F)c1	none
O=C(NCCc1c[nH]c2ccccc12)OCc1cn(Cc2ccc(F)c(F)c2)nn1	none
CCCCC(=O)Nc1ccc(NC(=O)CCCC)nc1	none
COC(=O)c1cnc(NNS(=O)(=O)c2ccc(Cl)cc2)nc1C(F)(F)F	TTR transcr act 11 | HuH7 TTR inh inactive | TTR act confirm inactive
COc1ccc(Cn2ccc3ccc(-c4ccc5ccn(C(=O)c6ccccc6C)c5c4)cc32)cc1	none
CC(C)(C)OC(=O)N1c2ccccc2[C@]2(N3CCCC3)C[C@H](C(=O)O)N(C(=O)OC(C)(C)C)[C@H]12	none
Nc1[nH]c(C(=O)c2ccc(Br)cc2)c(-c2ccc(Br)cc2)c1C(=O)N1CCCCC1	none
CN(C)CCCn1c(NCc2ccc3c(c2)OCO3)nc2ccccc21	TTR transcr act 10.0 | HuH7 TTR inh inactive | TTR act confirm inactive
CC(C(=O)NC1CCCCC1)N(Cc1ccc(F)cc1)C(=O)c1snc(C(N)=O)c1N (centres undefined)	none
CC(C)c1ccccc1NC(=O)C1CCCN(C(=O)c2ccc(Cl)cc2)C1 (centres undefined)	none
COc1ccc(OC)c(CN2C(=O)CCCC2(C)c2nnnn2C2CCCC2)c1 (centres undefined)	none
CCOC(=O)c1ccccc1NC(=O)C=C(C)C	none
CCC1CCCCN1C(=O)n1ncc(C(O)(c2ccccc2)c2ccccc2)n1 (centres undefined)	none
CCN(c1ccccc1)S(=O)(=O)c1ccc(Cl)nc1	TTR transcr act 19.3 | HuH7 TTR inh inactive | TTR act confirm inactive
COc1ccc(C(CNC(=O)c2ccco2)N2CCCCC2)cc1 (centres undefined)	none
CCCCOCCCNC(=O)C[C@H]1C[C@@]2(C(=O)OC)C(=C[C@H](COCc3ccccc3)O[C@@H]2C)N(Cc2ccc(Cl)cc2Cl)C1=O	none
Cc1cc(C(=O)NCCCn2ccnc2)cs1	none
COC(=O)[C@]12C[C@H](CC(=O)NCc3ccc(OC)c(OC)c3)C(=O)N(Cc3cccc4ccccc34)C1=C[C@H](C(C)C)O[C@@H]2C1CC1	none
C#CCOCCOCCOCCNc1nc(N2CCOCC2)nc(N2CCN(C(=O)[C@H](CCC(=O)O)n3cc(C(N)CC(C)C)nn3)CC2)n1 (some centres undefined)	none
Nc1[nH]c2cc(C(F)(F)F)ccc2c1C(=O)NC1CCCCC1	none
O=C(Nc1ccccc1Cl)c1ccc(S(=O)(=O)N2CCOCC2)cc1	none
COC(=O)C(CCSC)NC(=O)C(NC(=O)C1CCC(C)CC1)C(C)C (centres undefined)	none
CCOC(=O)C(=O)Nc1ccccc1C#N	TTR transcr act 25 | HuH7 TTR inh inactive | TTR act confirm inactive
CC(=O)Nc1sc2c(c1-c1nc3ccccc3s1)CCN(C(C)C)CC2	none
CNC(=S)N/N=C/c1c(C(=O)OC)cnn1-c1ccc(Cl)cc1	none
COc1ccc2c(c1)N=CN1CCc3c([nH]c4ccccc34)C3=NCC[C@@]321	none
Cc1ccc(S(=O)(=O)N(C)C)cc1NC(=O)CSc1ccc2c(c1)OCCO2	none
Cc1ccc(S(=O)(=O)N/N=C/c2cccc(OC3CSC3)c2)cc1	none
C#CCNC(=O)C[C@H]1C[C@@]2(C(=O)OC)C(=C[C@H](C3CCCC3)O[C@@H]2C)N(Cc2ccco2)C1=O	none
Cc1noc(C)c1NC(=O)Nc1ccc2c(c1)C(=O)N([C@H](C)CO)C[C@H](C)[C@@H](CN(C)S(=O)(=O)c1ccc(F)cc1)O2	none
Cc1cc(=O)[nH]c(SCC(=O)Nc2ccc(S(=O)(=O)N3CCCCC3)cc2)n1	TTR transcr act 12.9 | HuH7 TTR inh inactive | TTR act confirm inactive
CCOC(=O)[C@@]12CCCC=C1N(CCc1ccc(Cl)cc1)C(=O)[C@H]2CC(=O)N1CCN(C(=O)c2ccco2)CC1	none
COC(=O)COc1ccc(S(=O)(=O)Nc2ccc3c(c2)OCO3)cc1Cl	none
Cc1cn([C@H]2C[C@H](O)[C@@H](CNCc3ccc(N4CCN(C)CC4)cc3F)O2)c(=O)[nH]c1=O	none
COC(=O)[C@]12C[C@H](CC(=O)N3CCC(c4ccccc4)CC3)C(=O)N(Cc3ccc(Cl)cc3Cl)C1=C[C@H](C(C)C)O[C@@H]2C1CC1	none
CC(C)N1CCCCC(NC(=O)COCc2ccccc2)C1=O (centres undefined)	none
O=C(NCCCn1ccnc1)c1cc(C2CC2)on1	TTR transcr act 10 | HuH7 TTR inh inactive | TTR act confirm inactive
O=C(NC(=S)N1CCN(c2ccc(F)cc2)CC1)C12CC3CC(CC(C3)C1)C2	TTR transcr act 18 | HuH7 TTR inh inactive | TTR act confirm inactive
Cn1c(NC(=O)c2ccccc2C(F)(F)F)cc(=O)n(C)c1=O	none
NC(=O)c1ccc(NC(=O)c2ccc3c(c2)OCO3)cc1	none
COc1cc(OC)cc(C(=O)OCC(=O)Nc2ccc(N3CCCCC3)cc2)c1	TTR transcr act 12.4 | HuH7 TTR inh inactive | TTR act confirm inactive
COC(=O)C1CN(Cc2ccccc2)CCS(=O)(=O)N1Cc1cn(Cc2ccccc2Br)nn1 (centres undefined)	none
CN(C)CCCNC(=O)c1ccc(Cl)c(S(=O)(=O)N(C)c2ccccc2)c1	none
